# This is part of a sample that, as a whole, favours compounds with a hit. Of some 83,000 tested, about 20% had one in any assay.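 Method: cells in 96-well plates; compound added at one concentration; 48 h incubation; percent growth measured; values under 10 scored active.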 Calls of active or inactive are those of the source.
# System: MDA-MB-468 breast
# Assay: NCI-60 one-dose screen, 48 h (100 = growth as untreated, 0 = no growth, -100 = all killed)
# Conditions: 10 µM unless noted
row,Structure (SMILES),growth
1,NS(=O)(=O)c1ccc(-n2cc(-c3cccc(NC(=O)c4ccc(N5CCOCC5)c(C(F)(F)F)c4)c3)nn2)cc1,36.7% (inactive)
2,O=C(CSc1nnc(Cc2ccccc2Nc2c(Cl)cccc2Cl)n1-c1ccccc1)N1N=C(c2ccc3ccccc3c2)CC1c1ccc(Cl)cc1 (centres undefined),114% (inactive)
3,COc1ccc(/C=N/C2=C(C#N)C(c3ccccc3[N+](=O)[O-])c3ccc4ccccc4c3O2)cc1 (centres undefined),104% (inactive)
4,CC1CCN(CCCCCOc2ccc3oc4ccc(Cl)cc4c(=O)c3c2)CC1,54.5% (inactive)
5,COc1ccc2c(c1)c(-c1nn3c(=O)cc(-c4ccccc4)nc3s1)cn2C,20.1% (inactive)
6,COc1cc(NCC(O)CN(CC(C)C)CC(C)C)c2nc(C)ccc2c1 (centres undefined),-6.94% (active)
7,CNC(=O)c1c(NC(=O)c2ccc(C(C)(C)C)cc2)sc2c(CN(C)C)c(O)ccc12,-60.5% (active)
8,NC(N)=Nc1ccc(Oc2ccc(Nc3ccc(Cl)c(C(F)(F)F)c3)cc2)cc1,22.2% (inactive)
9,O=C1NC(c2ccc(Cl)c(Cl)c2)=C/C1=C\c1ccccc1,63.3% (inactive)
10,c1ccc(-c2nnc(Nc3nnc(-c4ccccc4)s3)s2)cc1,107% (inactive)
11,c1ccc(CNCCN(CCNCc2ccccn2)Cc2ccc3ccccc3c2)nc1,-10% (active)
12,Cc1cccc(Cl)c1N,110% (inactive)
13,C[C@]12CC[C@@H]3c4ccc(O)cc4C[C@@H](O)[C@H]3[C@@H]1CC[C@@H]2O,98.1% (inactive)
14,O=C(Nc1ccc(Cl)c([N+](=O)[O-])c1)Nc1nc2ccccc2s1,40.6% (inactive)
